{"source": "PubChem BioAssay AID743366", "about": "(National Center for Advancing Translational Sciences (NCATS), 2014)"}
{"experiment": "qHTS profiling of inhibitors of Plasmodium falciparum (HB3) proliferation (acoustic dispense)", "conditions": "P. falciparum HB3 in erythrocytes, SYBR Green, 72 h; at 49.8 µM (top of the series) unless noted", "description": "Plasmodium falciparum is a virulent malarial parasite that kills 1-2 million people worldwide each year. Transmitted by mosquitoes, the sporozoite form of the parasite enters the blood stream to infect hepatocytes, where they become merozoites that infect red blood cells (erythrocytes). Within erythrocytes, merozoites begin a […] cycle of growth and division, after which the parasite is released to infect new red blood cells. Gametocytes, which form within erythrocytes as well, circulate in the bloodstream and are ingested by the mosquito, thereby completing the life cycle. To profile malarial isolates for differential chemical responses and to identify inhibitors of malarial growth, an assay that measures P. falciparum growth and replication within erythrocytes was employed. This assay uses a DNA binding fluorescent dye (SYBR Green) to detect parasite DNA following cell lysis. Because mature erythrocytes lack DNA, only Plasmodium-derived DNA is detected.\nThe SYBR Green viability assay was adapted from a method described previously (Plouffe et al., 2008). For screening 3 ul culture medium was dispensed into 1536 well black clear bottom plates (Aurora Biotechnologies) using a Multidrop Combi (Thermo Fisher Scientific Inc.), 23 nL of compounds in DMSO were added by an acoustic dispenser (EDC Biosystems), and 5 ul of erythrocytes infected with P. falciparum (0.3% parasitemia, 2.5% hematocrit final concentration) were added. The plates were incubated at 37 C in a humidified incubator in 5% CO2 for 72 h, and 2 ul lysis buffer (20 mM Tris HCl, 10 mM EDTA, 0.16% saponin, 1.6% triton X, 10X SYBR Green I supplied as 10,000X […] by Invitrogen) was added to each well. The plates were mixed for 25 sec with gentle shaking and incubated overnight at room temperature in the dark. The following morning, fluorescence intensity at 485(14) nm excitation and 535(25) nm emission wavelengths was measured on an EnVision (Perkin Elmer) plate reader. Plate reads were normalized relative to the control inhibitor (0.29 uM artemisinin) and vehicle (DMSO) wells present on each plate and then corrected by an algorithm using vehicle-only control plates at the beginning and end of the compound plate stack."}
{"smiles": "C[C@@H]1C[C@@H]([C@H](O)CC2CC(=O)NC(=O)C2)C(=O)[C@@H](C)C1", "activity (normalised, proliferation)": "0.071%"}
{"smiles": "CC(=Cc1csc(C)n1)[C@@H]1C[C@H]2O[C@@H]2CCC[C@H](C)[C@@H](O)[C@@H](C)C(=O)C(C)(C)[C@@H](O)CC(=O)O1", "activity (normalised, proliferation)": "10.3%"}
{"smiles": "COC(=O)[C@@]1(OC)C[C@@H]2O[C@@]1(C)n1c3ccccc3c3c4c(c5c6ccccc6n2c5c31)C(=O)N(C)C4", "activity (normalised, proliferation)": "-0.375% [at 16.5 µM]"}
{"smiles": "CC(=O)N(O)CCCP(=O)(O)O", "activity (normalised, proliferation)": "2.97%"}
{"smiles": "CC=C(C)C(=O)N[C@@H](c1ccccc1)[C@@H](O)C(=O)O[C@H]1C[C@@]2(O)[C@@H](OC(=O)c3ccccc3)[C@@H]3[C@]4(OC(C)=O)CO[C@@H]4C[C@H](O)[C@@]3(C)C(=O)[C@H](OC(C)=O)C(=C1C)C2(C)C", "activity (normalised, proliferation)": "2.88%"}
{"smiles": "COC1=CC(C)=C[C@@H](C)[C@@H](O)[C@@H](C)CC(C)=CC=C[C@H](OC)[C@H]([C@@H](C)[C@@H](O)[C@H](C)[C@@]2(O)C[C@@H](O)[C@H](C)[C@@H](C(C)C)O2)OC1=O", "activity (normalised, proliferation)": "0.863%"}
{"smiles": "CC=C1C2C=C(C)CC1(N)c1ccc(=O)[nH]c1C2", "note": "(stereo unspecified)", "activity (normalised, proliferation)": "103%"}
{"smiles": "C[C@]12O[C@H](C[C@@]1(O)C(=O)O)n1c3ccccc3c3c4c(c5c6ccccc6n2c5c31)CNC4=O", "activity (normalised, proliferation)": "8.93% [at 4.15 µM]"}
{"smiles": "CC(C)(N)CNC(=O)CC1CCC2(CC1)OOC1(O2)C2CC3CC(C2)CC1C3", "note": "(stereo unspecified)", "activity (normalised, proliferation)": "-0.313%"}
{"smiles": "CC1=C(O)C(=O)C=C2C1=CC=C1[C@@]2(C)CC[C@@]2(C)[C@@H]3C[C@](C)(C(=O)O)CC[C@]3(C)CC[C@]12C", "activity (normalised, proliferation)": "7.07%"}
{"smiles": "O=C(C[C@@H]1NCCC[C@@H]1O)Cn1cnc2ccccc2c1=O", "activity (normalised, proliferation)": "-0.592%"}
{"smiles": "CO[C@H]1CCC(O[C@H]2C[C@H]([C@]3(C)CC[C@]4(C[C@H](O)[C@@H](C)[C@@H]([C@@H](C)C=C(C)C(=O)[C@H](C)C[C@H](C)C(=O)O)O4)O3)O[C@]3(O[C@@H]([C@H]4O[C@@](O)(CO)[C@H](C)C[C@H]4C)C[C@H]3C)[C@H]2C)O[C@H]1C", "note": "(stereo partly specified)", "activity (normalised, proliferation)": "120%"}
{"smiles": "O=c1[nH]c2ccc(Cl)cc2c(N[C@@H]2CN3CCC2CC3)c1-c1nc2ccccc2[nH]1", "activity (normalised, proliferation)": "-0.29%"}
{"smiles": "CC(=O)Nc1nnc(S(N)(=O)=O)s1", "activity (normalised, proliferation)": "89.5%"}
{"smiles": "CN1C(=O)C[C@H](C(=O)N[C@@H](Cc2cnc[nH]2)C(=O)N2CCC[C@@H]2C(N)=O)NC1=O", "activity (normalised, proliferation)": "72.5%"}
{"smiles": "C[C@H]1CCCC=CC2C[C@H](O)C[C@@H]2[C@H](O)C=CC(=O)O1", "note": "(stereo partly specified)", "activity (normalised, proliferation)": "-0.991%"}
